We go through 21 compounds from PubChem BioAssay.

Active and inactive are the calls of the source.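 The calls were made as follows, unless noted: active = compounds whose cell count with miR-34 switched on is under 0.7 times the count with it off; inactive = the rest.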

Test [1] has as its system Aerobactin synthetase IucA (Klebsiella pneumoniae). In words: IucA aerobactin synthetase inhibitors, biochemical, Tocris library, absorbance (AID 1345561; call rule not given here;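 also: 100% = enzyme without compound and 0% = no enzyme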). Particulars: purified IucA enzyme assay, absorbance (OD) read-out; stronger effect = lower value;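 tested at 8 µM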.
Test [2] can be described thus: sensitizers of A549 cells to miR-34 induction, primary screen, imaging, A549 dox-inducible miR-34, nuclei and caspase counts (AID 1347080). To be noted: A549 miR-34 inducible, Hoechst nuclei count, 48 h.
Test [3] is described as follows: viability rescue of complex I mutant cybrids, primary screen, cell-based, galactose medium, ATP luminescence (AID 1645843;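 active = z-score of at least 1.8 in each of two replicates, scored against plate mean and spread of sample wells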;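 also: positive z means more ATP and so rescue of galactose-driven cybrid death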). Particulars: complex I mutant cybrid cells, 72 h, stronger effect = higher value.
Setting [4] is: stronger effect = lower value, cell number ratio, induced over uninduced.
The mark [5] stands for this setting: measured here: relative caspase fold change +Dox/-Dox.
The mark [6] stands for this setting: measured here: total cells with miR-34 induction, stronger effect = lower value.
The mark [7] stands for this setting: measured here: total cells without miR-34 induction.

With `NCCCCCc1cnc[nH]1`, in test [1], the remaining activity – broadly, the signal under treatment as a percentage of the control signal – was 118% (inactive). The fold change in test [2] (setting [4]) is 0.92 (inactive); in test [2] (setting [5]) it was 0.639. Further, the cell count turned out to be 9140 in test [2] (setting [6]) and 9930 in test [2] (setting [7]). Also, the z-score in test [3] is -0.155 (inactive).
`O=C1c2ccccc2C(Cc2ccnc(F)c2)(Cc2ccnc(F)c2)c2ccccc21`: in test [1], the remaining activity was 102% (inactive). Further, the fold change is 0.93 (inactive) in test [2] (setting [4]) and 1.37 in test [2] (setting [5]). The cell count came out at 8150 in test [2] (setting [6]) and 8760 in test [2] (setting [7]). Moreover, in test [3], the z-score is 0.3 (inactive).
In the case of `Cc1cc(C)c(N(Cc2ccccc2)S(=O)(=O)c2ccc(OCCNC(=O)c3cc4ccccc4o3)cc2)c(C(=O)NO)c1`, the remaining activity in test [1] was 101% (inactive). Further, the fold change in test [2] (setting [4]) was 0.895 (inactive); in test [2] (setting [5]) it was 0.617. In addition, the figures for the cell count in test [2] (setting [6]) and in test [2] (setting [7]) were 2050 and 2290, respectively. For the same compound, the z-score in test [3] was -0.695 (inactive).
In the case of `O=C(/C=C/c1ccccc1)NC(NC(=S)Nc1cccc2cccnc12)C(Cl)(Cl)Cl` (stereo unspecified), in test [1], the remaining activity was 124% (inactive). Besides, the fold change is 1.01 (inactive) in test [2] (setting [4]) and 1.71 in test [2] (setting [5]). The cell count in test [2] (setting [6]) was found to be 4630; in test [2] (setting [7]) it was 4560. In test [3], the z-score was -0.47 (inactive).
Regarding `CCS(=O)(=O)N(C)[C@H]1c2cc(C#N)ccc2OC(C)(C)[C@@H]1O` (racemic), in test [1], the remaining activity was 119% (inactive). The fold change was 0.884 (inactive) in test [2] (setting [4]) and 1.36 in test [2] (setting [5]). The cell count in test [2] (setting [6]) turned out to be 9180; in test [2] (setting [7]), 10400. Further, the z-score in test [3] was 0.85 (inactive).
Turning to `N=C(N)c1ccc(N2CCN(C3CCN(CC(=O)O)CC3)CC2)cc1`, in test [1], the remaining activity was 115% (inactive). Further, the fold change in test [2] (setting [4]) is 1 (inactive); in test [2] (setting [5]), 0.72. Further, the cell count in test [2] (setting [6]) was 9390; in test [2] (setting [7]), 9350. Moreover, the z-score in test [3] is -0.165 (inactive).
Regarding `NC(C(=O)O)c1cc(O)ccc1Cl` (stereo unspecified), the remaining activity in test [1] is 120% (inactive). The fold change is 1.01 (inactive) in test [2] (setting [4]) and 0.855 in test [2] (setting [5]). Also, the figures for the cell count in test [2] (setting [6]) and in test [2] (setting [7]) were 9170 and 9110, respectively. Moreover, in test [3], the z-score is 4.21 (active).
`CN1CCN(C2=Cc3ccccc3Oc3ccc(Cl)cc32)CC1`: in test [1], the remaining activity was 104% (inactive). Besides, the fold change in test [2] (setting [4]) is 0.963 (inactive); in test [2] (setting [5]), 0.764. For the same compound, the cell count in test [2] (setting [6]) was found to be 6800; in test [2] (setting [7]), 7060. In addition, the z-score in test [3] is -0.9 (inactive).
On to `C[C@@H]1O[C@@]2(CS1)CN1CCC2CC1` (racemic), for which, in test [1], the remaining activity is 111% (inactive). Moreover, the fold change in test [2] (setting [4]) was 0.892 (inactive); in test [2] (setting [5]), 1.88. The cell count in test [2] (setting [6]) was 8540; in test [2] (setting [7]), 9570. Further, in test [3], the z-score was 0.375 (inactive).
As for `NC(=O)N/N=C/c1ccc(Oc2ccc(F)cc2)cc1`, in test [1], the remaining activity was 94.3% (inactive). Also, the fold change in test [2] (setting [4]) was 0.798 (inactive); in test [2] (setting [5]), 2.22. In addition, the cell count is 7090 in test [2] (setting [6]) and 8890 in test [2] (setting [7]). For the same compound, the z-score in test [3] was 0.135 (inactive).
For the compound `Cc1noc(NS(=O)(=O)c2cccc3c(N(C)C)cccc23)c1C`, in test [1], the remaining activity was 116% (inactive). Also, the fold change was 0.967 (inactive) in test [2] (setting [4]) and 0.84 in test [2] (setting [5]). The cell count came to 8350 in test [2] (setting [6]) and 8630 in test [2] (setting [7]). Further, the z-score in test [3] is -0.135 (inactive).
Turning to `c1ccc2sc(N3CCN(Cc4ccc5c(c4)OCO5)CC3)nc2c1`, in test [1], the remaining activity is 98.7% (inactive). Moreover, the values for the fold change in test [2] (setting [4]) and in test [2] (setting [5]) were 0.958 (inactive) and 0.859, respectively. In addition, the cell count was 9100 in test [2] (setting [6]) and 9500 in test [2] (setting [7]). Also, in test [3], the z-score is -0.155 (inactive).
Regarding `N#C/C(=C\c1ccc(O)c(O)c1)C(=O)NCCCCc1ccccc1`, the remaining activity in test [1] was 95.7% (inactive). For the same compound, the fold change was 0.982 (inactive) in test [2] (setting [4]) and 1.09 in test [2] (setting [5]). Moreover, the cell count in test [2] (setting [6]) is 7480; in test [2] (setting [7]), 7610. In addition, the z-score in test [3] is -0.725 (inactive).
`COc1cccc(NC(=O)/C=C/c2ccc(Cl)cc2)c1`: the remaining activity in test [1] is 93.6% (inactive). Moreover, the fold change in test [2] (setting [4]) is 0.9 (inactive); in test [2] (setting [5]), 1.32. In addition, the cell count in test [2] (setting [6]) was found to be 5860; in test [2] (setting [7]), 6510. For the same compound, the z-score in test [3] is 0.75 (inactive).
Regarding `c1ccc(N2CCN(CCCOc3ccc4c(c3)OCO4)CC2)cc1`, in test [1], the remaining activity is 103% (inactive). In addition, the values for the fold change in test [2] (setting [4]) and in test [2] (setting [5]) were 0.912 (inactive) and 0.762, respectively. The cell count in test [2] (setting [6]) came to 8370; in test [2] (setting [7]) it was 9180. The z-score in test [3] was 0.385 (inactive).
Turning to `CN(CCc1ccc(Cl)c(Cl)c1)CCN1CCCC1`, the remaining activity in test [1] was 108% (inactive). Besides, the fold change in test [2] (setting [4]) was 1.01 (inactive); in test [2] (setting [5]), 0.63. Further, the cell count was 8830 in test [2] (setting [6]) and 8750 in test [2] (setting [7]). The z-score in test [3] was -1.06 (inactive).
Regarding `COc1ccccc1C1(O)CCN(CCCn2c3ccccc3c3ccccc32)CC1`, in test [1], the remaining activity is 91.1% (inactive). Further, the fold change in test [2] (setting [4]) was 0.694 (active); in test [2] (setting [5]), 1.55. Besides, the cell count came to 323 in test [2] (setting [6]) and 466 in test [2] (setting [7]). In test [3], the z-score is -0.705 (inactive).
For `N#C/C(=C\c1ccc(O)c(O)c1)C(=O)OCCc1cccs1`, the remaining activity in test [1] is 110% (inactive). Further, the fold change is 0.871 (inactive) in test [2] (setting [4]) and 1.36 in test [2] (setting [5]). Also, the cell count stood at 8430 in test [2] (setting [6]) and 9690 in test [2] (setting [7]). In addition, in test [3], the z-score was -0.59 (inactive).
For `CC(C)(C)c1cc(C(=O)/C=C/c2ccc(C(=O)O)cc2)cc(C(C)(C)C)c1`, in test [1], the remaining activity was 108% (inactive). The fold change in test [2] (setting [4]) is 1.11 (inactive); in test [2] (setting [5]), 1.56. Also, the cell count in test [2] (setting [6]) was determined as 1370; in test [2] (setting [7]) it was 1240. Besides, in test [3], the z-score was -0.69 (inactive).
Turning to `CC(C)c1ccccc1S(=O)(=O)c1cc(N)c2ncccc2c1[N+](=O)[O-]`, in test [1], the remaining activity was 94.3% (inactive). In addition, the figures for the fold change in test [2] (setting [4]) and in test [2] (setting [5]) were 0.871 (inactive) and 1.36, respectively. Also, the figures for the cell count in test [2] (setting [6]) and in test [2] (setting [7]) were 6170 and 7090, respectively. Besides, in test [3], the z-score is -0.685 (inactive).
For `COc1ccc(Nc2ncnc3ccc(OC)cc23)cc1`, in test [1], the remaining activity is 108% (inactive). The fold change in test [2] (setting [4]) was 0.902 (inactive); in test [2] (setting [5]) it was 1.09. Also, the cell count in test [2] (setting [6]) worked out at 6910; in test [2] (setting [7]), 7660. The z-score in test [3] was -0.345 (inactive).
